Assay results reported in PubChem BioAssay AID485344 (National Center for Advancing Translational Sciences (NCATS), 2010).
The campaign covered roughly 340,000 compounds. About 6,900 (2%) were called active. The sample holds actives, similar compounds and a random draw of the others, so the mix is not that of the screen. A number with no mark means an inactive call. No stated cut-off is given here; in the data, active means inhibition above about 30%; inactive means below that, where a call was filed.
Further: 0% is about no effect.

The molecules below were run against D(2) dopamine receptor (Homo sapiens) (UniProt P14416) (assay: HTS Assay for Allosteric Antagonists of the Human D2 Dopamine Receptor: Primary Screen for Antagonists). Conditions: HEK293 TREx D2 cells, calcium flux, dopamine EC80; at 10 µM; stronger effect = higher value.
Sequence of D(2) dopamine receptor (Homo sapiens) (P14416 whole entry, looked up): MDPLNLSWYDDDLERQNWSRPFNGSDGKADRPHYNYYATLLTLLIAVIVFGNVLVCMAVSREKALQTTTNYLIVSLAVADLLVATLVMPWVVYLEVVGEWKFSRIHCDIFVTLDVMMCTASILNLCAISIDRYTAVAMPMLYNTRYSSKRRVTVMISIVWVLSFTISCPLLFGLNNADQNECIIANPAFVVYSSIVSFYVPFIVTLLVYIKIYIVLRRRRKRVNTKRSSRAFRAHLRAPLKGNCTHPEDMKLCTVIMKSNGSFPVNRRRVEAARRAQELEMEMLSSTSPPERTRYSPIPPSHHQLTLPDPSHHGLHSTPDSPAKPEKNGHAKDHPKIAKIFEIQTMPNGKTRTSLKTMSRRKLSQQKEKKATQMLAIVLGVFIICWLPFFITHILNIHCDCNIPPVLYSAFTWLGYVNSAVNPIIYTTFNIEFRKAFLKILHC
Excerpt: NIH Chemical Genomics Center [NCGC] NIH Molecular Libraries Probe Centers Network [MLPCN] MLPCN Grant: NS064831-01 Assay Submitter (PI): David Sibley Dopamine receptors (DARs) are involved in the etiology and/or therapy of a number of neuropsychiatric and endocrine disorders. For instance, all receptor-based antiparkinsonian drugs work via stimulating the D2 DAR subtype whereas all FDA-approved antipsychotic agents are antagonists of this receptor. […] There are three different types of allosteric modulators that we are seeking, two of which will stimulate or augment receptor signaling, allosteric agonists and potentiators, while the third, allosteric antagonists, will attenuate receptor signaling. The present primary screening assay measures compound antagonism after an EC80 addition of dopamine by tracking calcium flux in a […], inducible Hek293 Trex D2 cell line.
Freshly passaged cells are plated in 1536 well black, clear bottom plates at a density of 4000 cells/well in 3 ul of complete media containing 1x tetracycline inducer. After an overnight incubation at 30 C in 5% CO2, cells are loaded with 2 ul of the no wash Calcium Assay Kit (ABD Bioquest) and incubated at room temperature for 30 to 90 minutes. Agonist read: A 10 cycle (1 second/cycle) baseline measurement is taken and then the FDSS online 1536 pintool delivers 23 nl of compound library (as well as dopamine controls) to the plate. The plate is measured for kinetically at 1 cycle/sec for 180 seconds. Following the 180 second read, 1 ul of an EC80 (negative modulation assay) is delivered by an onboard pipette head. Measurements are taken kinetically for an additional 180 seconds.
`CCc1cccc2c(C#N)cn(CC(=O)N3CCOCC3)c12` was tested, and the inhibition was -4.1%.
Molecule `COC(=O)C1=C(c2ccccc2OCc2ccccc2)C[C@@H]2CC[C@H]1N2C(=O)NCc1ccc(OC)cc1` has an inhibition of -2.56%.
Molecule `CCN1CCN(Cc2cc(OC)c3c(c2)OCO3)CC1` has an inhibition of -21.1%.
Work on `CC(C)c1ccc(O)c(CN2CCN(c3ccccc3)CC2)c1` yielded an inhibition of -16.3%.
`COC(=O)C1=C(c2ccc(Cl)c(C(F)(F)F)c2)C[C@@H]2CC[C@H]1N2C(=O)NC1CC1` showed an inhibition of -0.929%.
For `COc1ccccc1CN1CCN(C(=O)Cc2ccccc2)CC1`, the inhibition was -40.7%.
Work on `COc1ccc(C(=O)C2CN(C)CC2C(=O)c2ccc(OC)cc2)cc1` (stereo not given) yielded an inhibition of 4.54%.
In the case of `CCOC(=O)C1(Cc2ccc(Cl)cc2)CCN(C(C)CCn2cccn2)CC1` (stereo not given), the inhibition is reported as 77.6% (active).
For `COC(=O)C1=C(c2ccc(F)cc2OCc2ccccc2)C[C@@H]2CC[C@H]1N2C(=O)NCc1ccc(Cl)cc1`, the inhibition was -5.86%.
`NCC(O)c1ccc(O)cc1` (stereo not given) was tested, and the inhibition was 32.1% (active).
With `c1cncc(CNC2=NCCC2)c1` the inhibition was -1.77%.
`COC(=O)C1=C(c2cccc(OCc3ccccc3)c2)C[C@@H]2CC[C@H]1N2C(=O)NNCc1ccccc1` was tested, and the inhibition was -6.45%.
`COc1ccc(CN2CCN(c3ccccc3F)CC2)c(OC)c1` was tested, and the inhibition was 76.4% (active).
Molecule `O=C(Cc1ccccc1[N+](=O)[O-])N1CCN(Cc2ccc3c(c2)OCO3)CC1` has an inhibition of -19.1%.
With `COC(=O)C1=C(c2ccc3ccccc3c2)C[C@@H]2CC[C@H]1N2C(=O)NCCO` the inhibition was -12.6%.
Molecule `CCc1ccc(OCC(=O)N2CCN(CC(=O)Nc3ccccc3Cl)CC2)cc1` has an inhibition of -8.62%.
Molecule `Fc1cccc(F)c1CN1CCN(Cc2c(F)cccc2F)CC1` has an inhibition of -7.4%.
`CN1CCC(N(C)Cc2cccnc2)CC1` gave an inhibition of 11.8%.
In the case of `COC(=O)C1=C(c2ccc(Cl)c(C(F)(F)F)c2)C[C@@H]2CC[C@H]1N2C(=O)NC(C)C`, the inhibition is reported as -9.37%.
`COC(=O)C1=C(c2cccc(OCc3ccccc3)c2)C[C@@H]2CC[C@H]1N2C(=O)NCc1ccc(Br)cc1` showed an inhibition of -11.9%.
In the case of `Fc1ccc(N2CCN(Cc3ccc4c(c3)OCO4)CC2)cc1`, the inhibition is reported as 65.6% (active).
`CN1CCC(OC(=O)c2cccc(F)c2)CC1` was tested, and the inhibition was 8.08%.
Molecule `COC(=O)C1=C(c2ccc(F)cc2OCc2ccccc2)C[C@@H]2CC[C@H]1N2C(=O)NCc1ccc(OC)c(OC)c1` has an inhibition of -1.84%.
`C[C@]12CC[C@H](O)C[C@H]1CC[C@@H]1C2CC[C@]2(C)[C@@H](C3=CC(=O)OC3)[C@@H](O)C[C@]12O` (stereo not given in full) was tested, and the inhibition was 8.92%.
`Cc1cc(=O)oc2c(C)c(OCC(=O)N3CCN(Cc4ccc5c(c4)OCO5)CC3)ccc12` showed an inhibition of 3.54%.
With `COC(=O)C1=C(c2ccc(F)cc2OCc2ccccc2)C[C@@H]2CC[C@H]1N2C(=O)NCc1ccc2[nH]ccc2c1` the inhibition was 4.27%.
For `Oc1cc2c(cc1CN1CCN(c3ccccc3)CC1)OCO2`, the inhibition was 108% (active).
Work on `COC(=O)C1=C(c2ccc(-c3ccccc3)c(F)c2)C[C@@H]2CC[C@H]1N2C(=O)NCc1ccc(F)cc1` yielded an inhibition of -5.61%.
For `c1cncc(CNCCc2c[nH]c3ccccc23)c1`, the inhibition was 33% (active).
In the case of `Cc1ccc(C2CN(C)CC2C(=O)c2ccc(F)cc2)cc1` (stereo not given), the inhibition is reported as 70% (active).
`Cn1c(O)c(C(=Nc2ccc(F)cc2)c2ccccc2)c(=O)n(C)c1=O` showed an inhibition of -2.27%.
With `Cc1ccccc1NC(=O)COC(=O)c1cc(C)n(C2CC2)c1C` the inhibition was 6.13%.
With `COc1ccc(CNCCc2c[nH]c3ccccc23)cc1OC` the inhibition was 22.9%.
`O=C(O)CCn1cc(C=C2C(=O)NC(=S)NC2=O)c(-c2cccc(Br)c2)n1` gave an inhibition of 18.3%.
`CCOC(=O)C1(CCc2ccccc2)CCN(Cc2ccco2)CC1` was tested, and the inhibition was 1.26%.
